From PubChem BioAssay AID504339 (National Center for Advancing Translational Sciences (NCATS), 2011)
Among all 390,000 compounds or so, about 17,000 (4.4%) were called active. About 8% were inconclusive and are not listed. This is one part of a sample in which actives are shown more often than they occur. Unmarked numbers belong to inactive results. Calls come from the whole dose curve; as a rule, active = well fitted inhibition curve with a large enough effect; inconclusive = small, poorly fitted or top-dose-only effect; inactive = no such curve, though single readings can be large or run the other way.

biological target: Lysine-specific demethylase 4A (Homo sapiens) (UniProt O75164); assay: qHTS Assay for Inhibitors of JMJD2A-Tudor Domain; conditions: AlphaScreen JMJD2A-Tudor / H3K4me3 peptide binding; series mostly up to 114 µM; activity change, negative = inhibition: at the top concentration; note: nearly all actives have a fitted effect of over 50% in size
Text: JMJD2A is a jumonji-domain-containing lysine demethylase that uses Fe(II) together with 2-OG to effect oxidative demethylation of histones. Methylation is one of many […] modification that affect epigenetic transcription. […] It is proposed that the functions of JmjD2A binding to the histones, is to maintain marks after they are installed and to spread the modifications by […], establishing a self-propagating cycle for rapid methylation over a large area of chromatin. […] Thus, small molecule targeting of the JMJD2A-tudor domain interaction with its target methylhistone mark is expected to enable sophisticated experiments probing the fine regulatory pathways leading to selective demethylation of a given methyllysine locus based on the methylation state of adjacent histone marks. A quantitative high throughput AlphaScreen has been developed to identify small molecule inhibitors based on a protocol published by NCGC and SGC [4].
Although AlphaScreen has significant advantages with its utility in a variety of epigenetic target assays, the primary screening data provided in this deposition should be used with caution due to the prevalence of screening artifacts. The top compound concentration tested was high (>100uM) in this assay, which increases number of actives and potential artifacts. An AlphaScreen counterscreen is highly recommended to be run against any putative actives to eliminate non-specific artifacts. Alternatively, one can use other AlphaScreen assays in PubChem to filter out promiscuous hits.
[1] Lee, J. et al. Distinct binding modes specify the recognition of methylated histone H3K4 and H4K20 by JMJD2A-tudor. Nat Struct Mol Biol. 15(1); 109-11. 2008. PMID: 18084306
[2] Yasgar, et al. Compound Management for Quantitative High-Throughput Screening. JALA. 2008 Apr;13(2):79-89. PMID: 18496600
[3] Inglese, et al. Quantitative high-throughput screening: a titration-based approach that efficiently identifies biological activities in large chemical libraries. Proc Natl Acad Sci. 1;103(31):11473-8. 2006. PMID: 16864780
[4] Quinn et al. A homogeneous method for investigation of methyl-dependent protein-protein interactions in epigenetics. Nucleic Acids Res., 38(2):e11. 2010. PMID: […]
[5] Baell,Holloway. New substructure filters for removal of pan assay interference compounds (PAINS) from screening libraries and for their exclusion in bioassays. J Med Chem. 53(7):2719-40. 2010. PMID: 20131845
NIH Molecular Libraries Probe Production Network [MLPCN]
NIH Chemical Genomics Center [NCGC]
Structural Genomics Consortium (SGC)
To each well of a 1,536w plate, 2ul of JMJD2A-Tudor (final 100nM) and 1ul biotinylated histone peptide methylated at Lys4 [b-H3(1-18)K4me3] (final 50nM) were added in 1x PBS buffer, pH 7.4, containing 0.01% Tween-20, using a nanoliter dispenser. Formation of a protein-peptide complex proceeded at room temperature for 30 min. A Kalypsys pin-tool transferred 23nl of library compound solution in DMSO to each well. Following a 30 min incubation of the protein-peptide complex with compounds at room temperature, a mixture of 40 µg/mL each streptavidin-coated donor and nickel chelate acceptor AlphaScreen beads (final 10 µg/mL) was added in a 1ul dispense for a final volume of 4ul, followed by a brief centrifugation (1000 rpm, 1 min). Plates were incubated protected from the light for 20 min at room temperature. Microplates were then read on an EnVision multilabel plate reader using the 1,536 plate HTS AlphaScreen aperture (excitation time 80 ms, measurement time 240 ms).
% is set by controls: 0 for no effect and ±100 for the full control effect; potency is the fitted concentration of half-maximal effect.

Chain of Lysine-specific demethylase 4A (Homo sapiens) (O75164 whole entry, looked up, the tested form may be a part): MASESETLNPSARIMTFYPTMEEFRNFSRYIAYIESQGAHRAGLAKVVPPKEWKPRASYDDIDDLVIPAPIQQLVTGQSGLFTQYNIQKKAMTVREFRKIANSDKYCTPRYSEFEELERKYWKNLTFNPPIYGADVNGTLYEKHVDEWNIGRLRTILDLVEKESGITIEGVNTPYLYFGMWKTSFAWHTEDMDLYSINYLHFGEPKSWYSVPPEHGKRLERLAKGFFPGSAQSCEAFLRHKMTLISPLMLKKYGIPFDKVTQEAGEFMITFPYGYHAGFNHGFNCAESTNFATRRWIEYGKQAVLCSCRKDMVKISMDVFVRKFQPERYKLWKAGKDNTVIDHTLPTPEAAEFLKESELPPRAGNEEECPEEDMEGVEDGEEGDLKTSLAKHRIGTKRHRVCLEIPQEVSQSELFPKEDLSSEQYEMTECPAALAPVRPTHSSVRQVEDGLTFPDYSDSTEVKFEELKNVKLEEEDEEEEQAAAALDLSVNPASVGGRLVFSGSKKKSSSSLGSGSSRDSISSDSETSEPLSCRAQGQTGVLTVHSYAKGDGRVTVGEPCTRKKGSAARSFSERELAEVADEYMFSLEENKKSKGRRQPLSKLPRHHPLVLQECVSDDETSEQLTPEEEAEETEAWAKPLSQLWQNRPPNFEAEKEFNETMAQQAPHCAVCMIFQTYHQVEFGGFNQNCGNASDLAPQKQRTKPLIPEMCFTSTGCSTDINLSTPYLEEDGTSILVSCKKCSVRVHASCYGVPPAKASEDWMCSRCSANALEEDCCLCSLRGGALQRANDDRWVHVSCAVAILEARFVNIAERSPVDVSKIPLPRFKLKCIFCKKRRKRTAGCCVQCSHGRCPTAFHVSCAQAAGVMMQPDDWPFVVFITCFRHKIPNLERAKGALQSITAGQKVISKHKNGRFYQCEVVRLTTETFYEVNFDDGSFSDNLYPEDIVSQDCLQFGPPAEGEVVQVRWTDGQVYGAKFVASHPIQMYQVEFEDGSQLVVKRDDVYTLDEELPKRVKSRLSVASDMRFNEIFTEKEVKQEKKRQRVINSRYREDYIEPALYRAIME

Compound | Potency | activity change, negative = inhibition
C[C@]12CCCCC1=CC(=O)C1C2CC[C@@]2(C)C1C[C@@H](F)[C@@H]2O (some centres not stated) | – | 1.38%
CCC(C)n1c(O)c(/C=N/Nc2nc3c(c(=O)n(C)c(=O)n3C)n2C)c(=O)[nH]c1=S (configuration not stated) | 79.4 µM (active) | –
Cc1cc(=O)oc2c(C)c(OCC(=O)N3CCN(Cc4ccc5c(c4)OCO5)CC3)ccc12 | – | -22.9%
CC1C(=O)OC2CCN3CC=C(COC(=O)C(C)(O)C1(C)O)C23 (configuration not stated) | – | -9.52%
CCN1CC2C3CCC(C)(O3)C2C1 (configuration not stated) | – | -21.9%
COc1ccc(CNCCc2ccc3c(c2)OCO3)c(OC)c1OC | 89.1 µM (active) | –
COc1ccccc1CN1CCN(C(=O)Cc2ccccc2)CC1 | 2.51 µM (active) | –
Cc1nnc(NC(=O)c2cccn(Cc3cccc(F)c3)c2=O)s1 | – | -13.6%
c1ccc(CC2CCCCN2)cc1 (configuration not stated) | – | -17.5%
CCCCCCCCCCCCn1ccc(=N)cc1 | – | -6.9%
COc1ccc(N=Cc2c(O)n(C)c(=O)[nH]c2=O)cc1 | – | -10.2%
COC(=O)C1=C(c2ccc(C(C)=O)cc2)C[C@@H]2CC[C@H]1N2C(=O)NCCNC(C)=O | – | -20.7%
CN(C)/C=C(\C=[N+](C)C)c1[nH]ncc1[N+](=O)[O-] | – | -5.84%
C/C(CCc1c[nH]c2ccccc12)=N\O | – | -5.13%
CNC(=O)O/N=C(\N)Cc1csc2ccc(Cl)cc12 | – | -16.9%
Cn1cc(/C=C/c2nc3ccccc3c(=O)n2-c2ccccc2)c2ccccc21 | – | -25.8%
CC(=O)c1c(O)n(C2CCCCCC2)c(=O)[nH]c1=O | – | -27.2%
CSc1ccc(C(=O)C2CCCN(Cc3ccn[nH]3)C2)cc1 (configuration not stated) | – | -14.8%
CC(=O)C1(O)CCC2C3CCC4=C(Cl)C(=O)CCC4(C)C3CCC21C (configuration not stated) | – | -2.76%

Compound | Potency | activity change, negative = inhibition
CC(=O)OC1C2(CC3N4C(=O)C5(CO)SSC4(CC31O)C(=O)N5C)OC(C)C(C)(C)C2=O (configuration not stated) | – | -18.1%
CC12CCC3C(CCC4CC(=O)CCC43C)C1CC(=NO)C2=O (configuration not stated) | – | -7.64%
CNP1(NC)=Nc2nn(-c3ccccc3)c(N)c2C(c2ccccc2)=N1 | – | -14.5%
O=C(N/N=C/c1c(O)n(C2CC2)c(=S)[nH]c1=O)c1ccccc1Cl | 89.1 µM (active) | –
Cc1ccc(Oc2cnn(-c3ccccc3)c(=O)c2Br)cc1 | – | 45.4%
O=c1[nH]c(=S)n(C2CC2)c(O)c1/C=N/N1CCOCC1 | – | -20.7%
COC(=O)C1=C(c2cccc(OCc3ccccc3)c2)C[C@@H]2CC[C@H]1N2C(=O)NCc1ccc(Br)cc1 | – | -30.2%
CCOP(=O)(OCC)C(NC(=O)c1ccc(C)cc1)C(Cl)(Cl)Cl (configuration not stated) | – | 0.685%
Fc1ccc(N2CCN(Cc3ccc4c(c3)OCO4)CC2)cc1 | 3.55 µM (active) | –
c1cncc(CNC2=NCCC2)c1 | – | 0% [at 57.1 µM]
O=C1NC(=O)C(Cc2ccccc2)C(=O)N1 | – | -8.28%
O=C1C2(Cl)C3(Cl)C4(Cl)C(Cl)(Cl)C5(Cl)C3(Cl)C1(Cl)C5(Cl)C24Cl (configuration not stated) | – | -25.5%
COc1cccc(N2C(=O)NC(=O)/C(=C\c3ccc([N+](=O)[O-])s3)C2=O)c1 | 35.5 µM (active) | –
O=C(c1ccccc1[N+](=O)[O-])N1CCC2(CC1)OCCO2 | – | -6.21%
CCCCC(=O)N/N=C/c1c(O)n(-c2ccccc2)c(=O)[nH]c1=O | 79.4 µM (active) | –
CCC1(CC(C)c2ccccc2)C(=O)NC(=O)NC1=O (configuration not stated) | – | -5.52%
C=CC12CN(C)[C@@H]3C4CO[C@H](C[C@H]41)[C@]1(C(=O)Nc4ccccc41)[C@@H]32 (some centres not stated) | – | -31.3%
O=C(COC(=O)c1ccccc1)Nc1ccccc1Sc1ccccc1 | – | 73.6%
